# From ChEMBL document CHEMBL3988442, “University of Dundee, Small-Polar-MMV Screening Library” (2021)
# Among all 48,000 compounds or so, about 13,000 (27%) showed an effect of 50% or more. Some of the results follow.
# System: Wolbachia pipientis
# Test: Anti-Wolbachia Cell-Based Screen
# Format: functional
# Design: scale not given: in the data most compounds retested in dose-response had high values
# Conditions: 5 µM
row,SMILES,Percent Effect
1,CCc1noc(C)c1C(=O)NCCCC(CC)(CC)C1OCCO1,-8.501%
2,O=C(NCC1CC1)[C@@H]1CCO[C@@H]2CCN(CCc3ccccc3)C[C@H]21.O=C(O)C(F)(F)F,103.2%
3,CC(C)C(=O)N1CCC2(CC1)NC(=O)[C@H]1CN(C(=O)N(C)C)C[C@H]12,-23.47%
4,C[C@@H]1CN(C2CCN(c3ccccc3)CC2)CC[C@@]1(O)C1CCOCC1,103.2%
5,CCc1cnc(CN(C)C2CCN(c3sccc3C#N)C2=O)s1 (stereo unspecified),1.692%
6,CCn1ncc2c1C(COC)CN(Cc1ccc(F)cc1)C2.O=C(O)C(F)(F)F.O=C(O)C(F)(F)F (stereo unspecified),110%
7,COC(=O)c1cccc2nc([C@H]3CCN(CC(C)C)C3)oc12,-3.142%
8,CC(=O)c1cnc(NCCN2CCCC2)nc1C,107.9%
9,CCn1nccc1CNC(=O)Cn1cc2c(n1)c(C)nn2C(C)C,116.7%
10,Cc1cc(NC(=O)NCc2ccccc2OC(F)F)n(C)n1,8.208%
11,CCc1nc(CC(=O)N2CCC(C(=O)N3CCCC3)CC2)cs1,-3.887%
12,O=C(NCC1CC1)C1CCC2(CCN(C(=O)c3ccoc3)CC2)O1 (stereo unspecified),90.09%
13,CNC(=O)c1nc(Cn2ncc3ccccc3c2=O)no1,-11.19%
14,COc1ccc(C(=O)C2CCCN(c3nccc(N)n3)C2)c(C)c1 (stereo unspecified),21.82%
15,O=C(NCCc1cccnc1)NC1CCOC2(CCCCC2)C1 (stereo unspecified),-5.946%
16,Nc1cc2c(nn1)CCN(C(=O)c1cccc3c1OCCO3)C2,2.04%
17,CNS(=O)(=O)c1cc(C(=O)N(C)Cc2sccc2C)c(C)o1,-10.4%
18,CCC1CN(C(=O)c2cccc(O)c2)CCC(=O)N1Cc1ccccc1 (stereo unspecified),8.552%
19,CCc1nccn1C1CCCN(C(=O)c2ccn(-c3ccccc3)n2)C1 (stereo unspecified),-25.66%
20,CC(C)N(C)[C@@H]1CCN(c2ncccn2)[C@H]1Cc1ccncc1.O=C(O)C(F)(F)F.O=C(O)C(F)(F)F,-5.254%
21,CCn1nccc1CNC(=O)C(C)n1cc2c(n1)c(C)nn2C (stereo unspecified),13.18%
22,O=C(O)C(F)(F)F.O=C(O)C(F)(F)F.c1cncc(C2COC3(CCN(Cc4ccsc4)CC3)C2)c1 (stereo unspecified),104.8%

row,SMILES,Percent Effect
1,O=C(C1CC(=O)N(c2n[nH]c3cc(Br)ccc23)C1)N1CCOCC1 (stereo unspecified),93.25%
2,CN1C[C@@H](C(=O)NC(C)(C)C)[C@@]2(CCc3ccccc3C(=O)N2)C1,141.5%
3,Cn1ncc2c(=O)[nH]c(CN3CCCC3CCc3ccccc3)nc21 (stereo unspecified),94.92%
4,CC(C)n1nc2c(cc1=O)CN(c1nc3ccccc3s1)CC2,8.102%
5,CC(C)Oc1ccc(C(=O)Cn2cnnc2[S+](C)[O-])cc1 (stereo unspecified),6.636%
6,Cn1cc(NC(=O)N2CCC(c3ccccc3)CC2)ccc1=O,-11.38%
7,CN(Cc1cc(Br)cn1C)C(=O)c1ccsc1,-18.58%
8,COc1cccc(-c2nc(C)c(C(=O)N[C@@H](C)C(=O)O)s2)c1,-5.733%
9,Cn1cc(C(C)(O)CNc2ccc(C(F)(F)F)cn2)cn1 (stereo unspecified),-6.245%
10,Cc1cccc(-c2ccc(C(=O)NCC(C)(C)C(N)=O)c(=O)[nH]2)c1,6.298%
11,CC(C)Oc1cccc(C(O)CNC(=O)Nc2cccs2)c1 (stereo unspecified),-15.38%
12,Cn1cnnc1S(=O)(=O)C1CCN(S(=O)(=O)C2CC2)CC1,-4.739%
13,Cc1csc(CN2C[C@@H]3COC[C@]3(C(=O)NCc3ccco3)C2)n1,-36.74%
14,Cc1ccc(C(C)NCCc2nccn2Cc2ccccc2)o1 (stereo unspecified),-3.119%
15,CC(C)N(C)Cc1cnc2n1CCN(CCc1ccccc1)C2.O=C(O)C(F)(F)F.O=C(O)C(F)(F)F,1.323%
16,CN1C(=O)CCC12CCCN(C(=O)c1ccoc1)C2 (stereo unspecified),1.769%
17,CCn1cc(N2Cc3nc(N)ncc3C2=O)cn1,3.471%
18,CC(C)C(N)C1=N/C(=C2\N=CN=N2)NO1 (stereo unspecified),-4.222%
19,CCn1cc(S(=O)(=O)N2CCC3(CCCN(CC4CCC4)C3=O)C2)cn1 (stereo unspecified),-1.219%
20,CC1CCN(CC2CCCN(C(=O)Nc3ccccn3)C2)CC1 (stereo unspecified),-7.919%
21,CC(C)N1[C@@H](C(=O)NCCN(C)C)C[C@H]2CN(c3ncccn3)C[C@H]21.O=C(O)C(F)(F)F.O=C(O)C(F)(F)F.O=C(O)C(F)(F)F,-8.926%
22,Cc1ccc(S(=O)(=O)NC(=O)CCOCc2ccccc2)s1,4.537%

row,SMILES,Percent Effect
1,COc1ccnc(N2CCN(C(=O)c3cc(C4CC4)[nH]n3)CC2)n1,-20.97%
2,COc1ccc(CCc2nnc(NC(=O)C3CC34CCC4)s2)cc1OC (stereo unspecified),134.8%
3,c1cncc(CN(Cc2ccsc2)Cc2ccc(C3CCCCO3)o2)c1 (stereo unspecified),-4.94%
4,O=C(NCc1cc[nH]n1)NCC(c1ccco1)N1CCCC1 (stereo unspecified),-4.044%
5,Cc1ccc2cc(C(=O)NCCN3CCS(=O)(=O)CC3)c(C)nc2c1,-6.636%
6,Cc1cccc(CNC2CC3(CCN(CCO)CC3)c3ccccc32)n1.O=C(O)C(F)(F)F.O=C(O)C(F)(F)F (stereo unspecified),121.3%
7,Cc1ccc(C(=O)N2CC[C@H](Oc3cccnc3C)[C@@H](O)CC2)s1,123.3%
8,COC(=O)c1ccc(N2CCN(C(=O)C(C)C)C(C)C2)cc1 (stereo unspecified),1.031%
9,COC(C)c1noc(CN(C)c2nccnc2C#N)n1 (stereo unspecified),3.907%
10,Fc1ccc(-c2nnc(CN3CCCC3Cn3cncn3)o2)cc1 (stereo unspecified),-1.304%
11,Cc1nc(C)n(C2CCCN(C(=O)c3ccc(NC4CC4)nc3)C2)n1 (stereo unspecified),0.453%
12,COCCN1CCO[C@@H]2CN(C(=O)Cc3ccccc3)CC[C@@H]2C1.O=C(O)C(F)(F)F,12.5%
13,Cc1ccc(C(C(=O)O)N(C)CCN2CCOCC2)c(F)c1 (stereo unspecified),-0.2175%
14,Cc1nc(CN(C)C2CCN(Cc3sc(C)nc3C)C2)no1 (stereo unspecified),-5.233%
15,COCCN(Cc1ccc(C)o1)C(=O)Nc1nnc(C(F)F)s1,-29.25%
16,CCCS(=O)(=O)CC(=O)NC(C)c1cccc(-n2cccn2)c1 (stereo unspecified),-8.263%
17,CC(=O)NCC(=O)N1CCC2(COCc3c(C)nc(N(C)C)nc32)C1 (stereo unspecified),108.4%
18,CN(C)[C@@H]1CN(Cc2ccccc2O)C[C@H]1c1cn(C)c2ccccc12.Cl,136.4%
19,Cn1ccnc1CN1CCN(CC(O)c2ccc(F)cc2)CC1 (stereo unspecified),154.5%
20,COC(=O)c1cc2c(OC)c(OC)c(OC)cc2[nH]1,120.2%
21,CC(CO)CNC(=O)c1cc2cccc(F)c2o1 (stereo unspecified),-10.54%
22,O=C(Nc1ccccc1OC1CCOC1)c1cc[nH]n1 (stereo unspecified),-3.911%

row,SMILES,Percent Effect
1,COc1ccc2c(c1)CCN(CCC(=O)NC1CCCCC1)CC2,-10.31%
2,Cc1nc(CN2CCCC(Nc3ncnc4c3CCC4)C2)no1 (stereo unspecified),-2.2%
3,Cc1nc([C@@H]2C[C@@H]3CCN(C(=O)c4occc4C)C[C@H]3O2)no1,-8.664%
4,Cc1occc1C(=O)Nc1ccc(C(=O)NC[C@H]2CCCN2)cc1,-11.64%
5,Cc1nc2c(c(=O)n1C)CCN(Cc1cc3ccccc3[nH]1)CC2,-25.51%
6,CC(=O)N1CCC(C(=O)NCCc2c[nH]c3cc(C)ccc23)CC1,104%
7,CN(C(=O)OC(C)(C)C)C1CCN(C(=O)c2cc(Cl)c[nH]2)C1 (stereo unspecified),3.471%
8,CCCc1cc(NC2CCc3ncnn3C2)n2ncnc2n1 (stereo unspecified),-15.24%
9,O=C(O)C(F)(F)F.O=C(O)C(F)(F)F.c1cc(CN2CCC3(CC2)CC(N2CCCC2)CO3)co1 (stereo unspecified),-12.83%
10,Cc1ccc(NC(=O)CN2CCCNC2=O)c(SC(F)(F)F)c1,-6.443%
11,Cc1nc2cc(O)nn2c(C)c1CCC(=O)N(C)Cc1ccccc1,86.37%
12,Cc1ncc(CN(C)Cn2nc(-c3ccccc3)oc2=O)s1,56.71%
13,COCC1Cn2nnc(-c3cnn(C)c3)c2CN1Cc1cccs1.O=C(O)C(F)(F)F (stereo unspecified),105.4%
14,Cn1cc(C(=O)N2CCN(c3ccccc3)CC2)ccc1=O,-6.133%
15,Cc1cccc(CO[C@H]2CO[C@@]3(CCN(S(=O)(=O)N(C)C)C3)C2)n1,-27.75%
16,CCc1noc(CNc2ccc(C(=O)N3CCCC3)cc2C)n1,101.8%
17,COc1ccccc1-c1c[nH]c(C2CCCN2)n1.Cl.Cl (stereo unspecified),-20.8%
18,COc1ccccc1OCc1cc(C(=O)N2CCC(C(C)O)CC2)n[nH]1 (stereo unspecified),7.435%
19,Cc1nn(C)c(C)c1C1CCCN1Cc1nc(-c2ccco2)oc1C (stereo unspecified),-2.901%
20,COc1cccc(NC(=O)c2nc3ccccc3n(C)c2=O)c1,124.2%
